PubChem BioAssay (EPA / NIEHS)
Inconclusive results are not listed. The source made the active and inactive calls. Rule for the calls, unless noted: active = hit-call score of the fitted dose curve at least 0.9, where 1 is the maximum; inactive = score below 0.9.

Experiments:
[1] = ATG_PXRE_CIS: Attagene CIS-FACTORIAL HepG2 Assay for human Pregnane X Receptor Element (PXRE) (AID 2282957); conditions: HepG2 Attagene CIS-FACTORIAL PXRE reporter, mRNA; actives raise or lower the signal
In short: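 After a 24 h chemical incubation, total RNA from transfected HepG2 cells was reverse-transcribed and reporter cDNA amplified, FAM-labeled, HpaI-digested and sized by capillary electrophoresis. DMSO served as baseline for bidirectional curve fitting.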

[2] = ATG_PPRE_CIS: Attagene CIS-FACTORIAL HepG2 Assay for human Peroxisome Proliferator-activated Response Element (PPRE) (AID 2282958); conditions: HepG2 PPRE cis-element reporter, Attagene transcription factor profiling; actives raise or lower the signal
In short: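 Endogenous PPRE-driven transcription is measured in HepG2 cells carrying transfected multi-reporter constructs. Reporter transcripts are quantified by RT-PCR, HpaI digestion and capillary electrophoresis 24 h after dosing. DMSO baseline, bidirectional fit.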

[3] = ATG_RORE_CIS: Attagene CIS-FACTORIAL HepG2 Assay for human RAR-related Orphan Receptor Element (RORE) (AID 2282959); conditions: HepG2 Attagene cis-factorial RORE reporter, mRNA; actives raise or lower the signal
In short: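 RORE reporter transcripts reflecting endogenous factor activity were read after 24 h compound exposure of transfected HepG2 cells, using reverse transcription, PCR, fluorescent labelling and capillary electrophoresis sizing. Gain or loss fitted against DMSO.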

[4] = ATG_Sox_CIS: Attagene CIS-FACTORIAL HepG2 Assay for human SRY-box transcription factor (SOX) (AID 2282960); conditions: HepG2 Attagene cis-factorial SOX reporter, mRNA; actives raise or lower the signal
In short: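 Reporter transcripts, measured by RT-PCR and capillary electrophoresis of labelled fragments, report endogenous SOX transcription factor activity. Transiently transfected human HepG2 cells receive chemical for 24 h; changes in either direction are fitted relative to DMSO.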

[5] = biological target: Transcription factor Sp1 (Homo sapiens) (UniProt P08047); test: ATG_Sp1_CIS: Attagene CIS-FACTORIAL HepG2 Assay for human Specificity Protein 1 (Sp1) (AID 2282961); conditions: HepG2 Sp1 cis-reporter transcription, actives raise or lower the signal
Transcription factor Sp1 (Homo sapiens), sequence (P08047 whole entry, looked up): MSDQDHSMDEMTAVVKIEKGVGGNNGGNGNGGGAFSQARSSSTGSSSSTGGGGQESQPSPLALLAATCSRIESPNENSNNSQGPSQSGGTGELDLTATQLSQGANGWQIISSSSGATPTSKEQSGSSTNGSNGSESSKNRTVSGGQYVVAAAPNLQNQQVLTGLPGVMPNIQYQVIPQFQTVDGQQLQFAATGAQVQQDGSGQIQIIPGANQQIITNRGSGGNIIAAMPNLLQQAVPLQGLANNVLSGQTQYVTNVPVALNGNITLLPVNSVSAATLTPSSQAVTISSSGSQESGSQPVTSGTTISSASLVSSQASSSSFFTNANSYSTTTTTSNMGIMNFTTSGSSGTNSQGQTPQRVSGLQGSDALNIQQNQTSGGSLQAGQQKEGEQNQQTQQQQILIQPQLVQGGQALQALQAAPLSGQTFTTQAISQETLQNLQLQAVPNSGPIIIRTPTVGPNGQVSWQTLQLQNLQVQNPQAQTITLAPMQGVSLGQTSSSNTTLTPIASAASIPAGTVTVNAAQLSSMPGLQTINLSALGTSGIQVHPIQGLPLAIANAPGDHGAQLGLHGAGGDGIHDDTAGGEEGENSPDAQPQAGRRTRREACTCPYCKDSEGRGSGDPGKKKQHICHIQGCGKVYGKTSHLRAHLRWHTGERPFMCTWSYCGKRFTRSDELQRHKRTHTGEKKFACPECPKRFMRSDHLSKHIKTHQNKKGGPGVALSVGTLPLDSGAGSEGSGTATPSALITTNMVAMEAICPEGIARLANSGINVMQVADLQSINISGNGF
In short: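 Read-out is reporter transcript level, measured by RT-PCR and fluorescent capillary electrophoresis after 24 h chemical treatment. System: transiently transfected HepG2 cells reporting endogenous transcription factor activity; gain or loss fitted against DMSO baseline.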

[6] = ATG_SREBP_CIS: Attagene CIS-FACTORIAL HepG2 Assay for human Sterol Regulatory Element Binding (SREBP) (AID 2282962); conditions: HepG2 Attagene cis-factorial SREBP reporter, mRNA; actives raise or lower the signal
In short: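 Endogenous factor activity is measured in HepG2 through multiplexed reporter units under cis-element control. Following a 24 h incubation, reporter transcripts are reverse-transcribed, PCR-amplified and sized by capillary electrophoresis; activity is fitted in both directions relative to DMSO.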

[7] = biological target: Signal transducer and activator of transcription 3 (Homo sapiens) (UniProt P40763); test: ATG_STAT3_CIS: Attagene CIS-FACTORIAL HepG2 Assay for human Signal Transducer and Activator of Transcription 3 (STAT3) (AID 2282963); conditions: HepG2, Attagene cis-factorial STAT3 reporter transcription; actives raise or lower the signal
Signal transducer and activator of transcription 3 (Homo sapiens), sequence (P40763 whole entry, looked up, the tested form may be a part): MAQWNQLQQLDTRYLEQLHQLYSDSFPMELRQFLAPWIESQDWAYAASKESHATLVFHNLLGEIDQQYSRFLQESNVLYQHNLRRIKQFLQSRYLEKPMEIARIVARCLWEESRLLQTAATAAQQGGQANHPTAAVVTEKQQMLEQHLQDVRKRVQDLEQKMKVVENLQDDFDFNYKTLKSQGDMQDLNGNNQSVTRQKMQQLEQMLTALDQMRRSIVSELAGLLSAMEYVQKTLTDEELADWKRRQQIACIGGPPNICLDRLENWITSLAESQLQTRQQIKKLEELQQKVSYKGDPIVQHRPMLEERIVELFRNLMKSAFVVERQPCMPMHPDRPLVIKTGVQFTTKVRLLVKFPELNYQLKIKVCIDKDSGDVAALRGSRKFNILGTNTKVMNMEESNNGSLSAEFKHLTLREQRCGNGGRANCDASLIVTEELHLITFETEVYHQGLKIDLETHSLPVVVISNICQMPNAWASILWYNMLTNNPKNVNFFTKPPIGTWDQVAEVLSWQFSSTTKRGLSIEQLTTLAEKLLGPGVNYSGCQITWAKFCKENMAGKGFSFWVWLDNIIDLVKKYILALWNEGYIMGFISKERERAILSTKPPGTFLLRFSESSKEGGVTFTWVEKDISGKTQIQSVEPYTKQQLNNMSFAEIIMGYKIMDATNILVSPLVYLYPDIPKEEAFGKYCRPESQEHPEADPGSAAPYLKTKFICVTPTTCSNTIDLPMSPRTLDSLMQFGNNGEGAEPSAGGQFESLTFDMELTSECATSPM
In short: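 Fluorescence intensity of 6-FAM-labelled reporter fragments, separated by capillary electrophoresis after RT-PCR, gave the signal. Cells were HepG2 transfected with cis-element reporter units and treated 24 h; fitting was bidirectional relative to DMSO.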

[8] = ATG_TA_CIS: Attagene CIS-FACTORIAL HepG2 Assay for human TA Basal Promoter (AID 2282964); conditions: HepG2 Attagene CIS-factorial TA basal promoter reporter; actives raise or lower the signal
In short: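 HepG2 cells transiently transfected with multiplexed cis-promoter reporter units, dosed 24 h. Reporter mRNA measured by RT-PCR, 6-FAM labelling, HpaI digestion and capillary electrophoresis; bidirectional fit versus DMSO baseline, serving as background control.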

[9] = ATG_TCF_b_cat_CIS: Attagene CIS-FACTORIAL HepG2 Assay for human T-Cell-Factor with beta-catenin (TCF/b-cat) (AID 2282965); conditions: HepG2 TCF/beta-catenin cis-reporter transcription, actives raise or lower the signal
In short: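 HepG2, transient MRTU transfection, cis-element-driven reporters (endogenous TFs). 24 h compound exposure. Readout: reporter mRNA by RT-PCR + 6-FAM primer extension, HpaI digest, capillary electrophoresis. Gain/loss fit vs DMSO baseline.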

[10] = ATG_TAL_CIS: Attagene CIS-FACTORIAL HepG2 Assay for human TAL Basal Promoter (AID 2282966); conditions: HepG2 Attagene cis-factorial TAL promoter reporter; actives raise or lower the signal;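 note: background control endpoint measuring basal TAL promoter reporter mRNA not a specific factor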
In short: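 Basal-promoter background-control endpoint from a multiplexed HepG2 reporter panel. Cells were exposed 24 h, then reporter mRNA was read by RT-PCR/CE fluorescence and fitted in both directions relative to DMSO.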

[11] = ATG_TGFb_CIS: Attagene CIS-FACTORIAL HepG2 Assay for human Transforming Growth Factor (TGF) (AID 2282967); conditions: HepG2 Attagene CIS TGFb reporter, mRNA transcription; actives raise or lower the signal
In short: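 HepG2 cells transiently transfected with cis-promoter-driven multiplexed reporter units; 24 h compound exposure. Reporter mRNA measured by RT-PCR, 6-FAM labeling, HpaI digestion and capillary electrophoresis; bidirectional fit versus DMSO baseline.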

[12] = biological target: Nuclear receptor subfamily 1 group I member 3 (Homo sapiens) (UniProt Q14994); test: ATG_CAR_TRANS: Attagene TRANS-FACTORIAL HepG2 Assay for human Constitutive Androstane Receptor (CAR) (AID 2282969; active = hit-call score of the fitted dose curve at least 0.9, where 1 is the maximum;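 note: activators raise reporter mRNA above DMSO so AC50 marks induction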); conditions: HepG2 Attagene TRANS-FACTORIAL CAR reporter
Nuclear receptor subfamily 1 group I member 3 (Homo sapiens), sequence (Q14994 whole entry, looked up, the tested form may be a part): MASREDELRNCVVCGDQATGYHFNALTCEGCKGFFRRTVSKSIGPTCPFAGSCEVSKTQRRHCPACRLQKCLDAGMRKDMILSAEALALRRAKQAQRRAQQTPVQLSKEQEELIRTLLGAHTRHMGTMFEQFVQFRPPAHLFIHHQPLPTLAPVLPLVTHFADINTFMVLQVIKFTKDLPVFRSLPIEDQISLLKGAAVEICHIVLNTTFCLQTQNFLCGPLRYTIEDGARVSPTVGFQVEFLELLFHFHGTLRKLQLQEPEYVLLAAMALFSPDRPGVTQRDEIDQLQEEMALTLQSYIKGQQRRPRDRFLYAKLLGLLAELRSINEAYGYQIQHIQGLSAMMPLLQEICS
In short: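 Transiently transfected HepG2, multiplex TRANS reporters (CAR-Gal4 chimera driving GAL4-UAS reporter). 24 h dosing. Readout: reporter transcript by RT-PCR + capillary electrophoresis, fluorescence intensity; positive direction vs DMSO.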

[13] = biological target: X-box-binding protein 1 (Homo sapiens) (UniProt P17861); test: ATG_Xbp1_CIS: Attagene CIS-FACTORIAL HepG2 Assay for human X-box Binding Protein 1 (XBP1) (AID 2282972); conditions: HepG2 XBP1 cis-element reporter, Attagene multiplex; actives raise or lower the signal
X-box-binding protein 1 (Homo sapiens), sequence (P17861 whole entry, looked up): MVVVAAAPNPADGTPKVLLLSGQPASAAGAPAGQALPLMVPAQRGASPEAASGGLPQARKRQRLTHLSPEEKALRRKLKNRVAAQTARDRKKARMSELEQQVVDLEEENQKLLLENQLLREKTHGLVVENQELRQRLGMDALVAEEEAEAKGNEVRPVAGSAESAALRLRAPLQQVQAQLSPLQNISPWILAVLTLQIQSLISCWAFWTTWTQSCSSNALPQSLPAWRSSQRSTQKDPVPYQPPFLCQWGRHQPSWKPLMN
In short: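 Multiplexed cis-reporter readout in transfected HepG2 liver cells. Exposure lasted 24 hours. Activity in either direction was fitted against DMSO as negative control and baseline.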

[14] = ATG_M_19_TRANS: Attagene TRANS-FACTORIAL HepG2 Assay for M19 Transcription Factor (Internal Marker) (AID 2282974; active = hit-call score of the fitted dose curve at least 0.9, where 1 is the maximum); conditions: HepG2 Attagene TRANS-FACTORIAL M19 internal marker reporter
In short: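 Background-control readout: after 24 h chemical exposure of transfected HepG2 carrying GAL4-driven reporter units, RNA was reverse-transcribed, amplified, fluorescently labeled and sized by capillary electrophoresis; gain-of-signal fit against DMSO.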

[15] = biological target: Estrogen-related receptor gamma (Homo sapiens) (UniProt P62508); test: ATG_ERRg_TRANS: Attagene TRANS-FACTORIAL HepG2 Assay for human Estrogen-Related Receptor gamma (ERRg) (AID 2282977; active = hit-call score of the fitted dose curve at least 0.9, where 1 is the maximum;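 note: hits increase reporter signal over DMSO so potencies reflect activators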); conditions: HepG2 Attagene TRANS reporter, ERRg transactivation
Estrogen-related receptor gamma (Homo sapiens), sequence (P62508 whole entry, looked up, the tested form may be a part): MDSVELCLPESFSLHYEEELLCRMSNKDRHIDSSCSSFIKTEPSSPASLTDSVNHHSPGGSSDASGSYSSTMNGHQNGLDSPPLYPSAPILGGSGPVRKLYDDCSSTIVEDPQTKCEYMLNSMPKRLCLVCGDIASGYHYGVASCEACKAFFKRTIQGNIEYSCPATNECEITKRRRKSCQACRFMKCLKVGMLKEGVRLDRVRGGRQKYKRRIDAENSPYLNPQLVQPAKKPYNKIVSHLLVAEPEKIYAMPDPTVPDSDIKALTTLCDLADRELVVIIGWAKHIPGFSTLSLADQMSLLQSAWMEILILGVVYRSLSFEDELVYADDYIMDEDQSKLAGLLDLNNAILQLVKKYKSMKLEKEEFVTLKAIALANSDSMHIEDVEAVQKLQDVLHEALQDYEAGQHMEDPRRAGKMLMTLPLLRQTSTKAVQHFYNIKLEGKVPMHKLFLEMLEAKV
In short: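 Induction of reporter transcripts through a chimeric NR-Gal4 protein is quantified in transfected human HepG2 liver cells after 24 h chemical exposure, using RT-PCR with capillary electrophoresis detection and DMSO as baseline.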

[16] = biological target: Glucocorticoid receptor (Homo sapiens) (UniProt P04150); test: ATG_GR_TRANS: Attagene TRANS-FACTORIAL HepG2 Assay for human Glucocorticoid Receptor (GR) (AID 2282978; active = hit-call score of the fitted dose curve at least 0.9, where 1 is the maximum;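 note: activators score as hits since higher reporter transcript over DMSO is fitted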); conditions: HepG2 Attagene TRANS GR reporter, mRNA transcription
Glucocorticoid receptor (Homo sapiens), sequence (P04150 whole entry, looked up, the tested form may be a part): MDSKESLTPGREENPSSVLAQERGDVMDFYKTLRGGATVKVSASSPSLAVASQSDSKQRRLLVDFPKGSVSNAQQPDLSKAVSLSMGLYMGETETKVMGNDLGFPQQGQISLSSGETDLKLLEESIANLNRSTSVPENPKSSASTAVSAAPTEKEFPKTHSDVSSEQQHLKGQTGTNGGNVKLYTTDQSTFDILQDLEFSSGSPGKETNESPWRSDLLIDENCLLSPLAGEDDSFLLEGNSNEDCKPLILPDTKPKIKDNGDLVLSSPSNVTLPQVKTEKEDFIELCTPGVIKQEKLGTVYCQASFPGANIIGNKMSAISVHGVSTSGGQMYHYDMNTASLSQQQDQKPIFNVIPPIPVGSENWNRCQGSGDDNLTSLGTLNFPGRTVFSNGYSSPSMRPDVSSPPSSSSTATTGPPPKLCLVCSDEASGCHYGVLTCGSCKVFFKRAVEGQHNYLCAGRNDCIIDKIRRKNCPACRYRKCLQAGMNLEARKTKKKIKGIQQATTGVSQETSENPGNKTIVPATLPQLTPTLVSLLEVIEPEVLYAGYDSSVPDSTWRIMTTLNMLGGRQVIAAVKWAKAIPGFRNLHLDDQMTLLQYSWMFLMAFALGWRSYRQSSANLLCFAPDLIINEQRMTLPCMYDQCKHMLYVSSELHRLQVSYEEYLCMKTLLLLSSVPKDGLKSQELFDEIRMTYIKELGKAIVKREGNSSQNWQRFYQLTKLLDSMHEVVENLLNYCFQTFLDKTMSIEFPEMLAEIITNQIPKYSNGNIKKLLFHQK
In short: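 Readout is reporter transcript from a chimeric GR-Gal4 acting on GAL4-UAS in transfected human HepG2 liver cells after 24 h exposure, quantified by RT-PCR and capillary electrophoresis. Activation fitted upward against DMSO.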

[17] = ATG_GAL4_TRANS: Attagene TRANS-FACTORIAL HepG2 Assay for GAL4 (Internal Marker) (AID 2282976; active = hit-call score of the fitted dose curve at least 0.9, where 1 is the maximum); conditions: HepG2 Attagene TRANS GAL4 internal marker reporter
In short: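 Background-control readout: GAL4-UAS reporter transcript in transiently transfected HepG2 cells after 24 h compound exposure. Measured by RT-PCR, 6-FAM primer extension, HpaI digest and capillary electrophoresis; gain-of-signal fit versus DMSO.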

[18] = ATG_VDRE_CIS: Attagene CIS-FACTORIAL HepG2 Assay for human Vitamin D Receptor Element (VDRE) (AID 2282968); conditions: HepG2 VDRE cis-reporter transcription, actives raise or lower the signal
In short: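 Compounds were applied for 24 h to HepG2 cells transfected with promoter-regulated reporter units. Total RNA was reverse-transcribed, and reporter amplicons were fluorescently labelled and sized by capillary electrophoresis.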

Measured: AC50

C/C=C(\C)C(=O)OCCc1ccccc1
active: [1] 27.7 µM
not listed: [17] | [18]
inactive: all other assays above

CC(=O)CC(=O)Nc1ccccc1
not listed: [3] | [12] | [14] | [15] | [16] | [17] | [18]
inactive: all other assays above

CC(C)C[C@H](NC(=O)OCC1c2ccccc2-c2ccccc21)C(=O)O
active: [1] 28.2 µM | [2] 14.7 µM | [6] 69.1 µM
not listed: [9] | [15] | [16] | [18]
inactive: all other assays above

C=C(C)[C@H]1CC=C(C)C(=O)C1
inactive: [3] | [4] | [6] | [7] | [10] | [11] | [18] | [13] | [16]
active: [1] 27.9 µM

C=Cc1ccc(C)cc1
active: [1] 36.9 µM
not listed: [15]
inactive: all other assays above

CCCCCCCCCCCC(=O)OCC(O)CO (stereo not given)
active: [1] 169 µM | [6] 100 µM
inactive: [3] | [4] | [5] | [7] | [9] | [10] | [11] | [18] | [13]

CC(=O)C1(C)CC2=C(CCCC2(C)C)CC1C (stereo not given)
active: [1] 25.6 µM | [3] 74.4 µM | [5] 162 µM | [6] 85.8 µM | [9] 73.3 µM | [10] 148 µM
not listed: [2] | [15]
inactive: all other assays above
